Screens: PubChem, National Center for Advancing Translational Sciences (NCATS)
A selection: hits, their analogues and other compounds. The true share with any hit is near 21%.
Pf growth 48h – inhibits P. falciparum growth in the first generation, 48 h; Potency, µM (titrated, usually from 28.7 µM), without a hit: at the top dose activity change, negative = inhibition, actives largely listed as inhibitors; P. falciparum luciferase growth in erythrocytes, 48 h; actives 5.9% (n = 310,000); note: potency is the fitted concentration of half-maximal effect; % is set by controls: 0 for no effect and ±100 for the full control effect
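Luciferase-expressing parasites in RBCs, 2% Hct / 0.1% parasitemia final; RPMI 1640 + 0.5% Albumax; 37 C, 5% CO2, one generation; luminescence read-out, lower signal = inhibition.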
Pf growth 96h – inhibits malaria parasite growth, 96 h. P. falciparum luciferase reporter growth, 96 h. Potency, µM (titrated, usually from 28.7 µM), for the others: at the top dose activity change, negative = inhibition, hits mostly inhibitors. actives 6.9% (n = 320,000). AID 504834; note: potency is the fitted concentration of half-maximal effect; % is set by controls: 0 for no effect and ±100 for the full control effect
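Two parasite generations (96 h, 37 C, 5% CO2) of compound exposure in infected erythrocytes (0.05% parasitemia, 2% hematocrit). Luciferase-reporter P. falciparum; decreased luminescence indicates inhibited growth, aimed at apicoplast-acting delayed death.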
Shiga inhibitor – inhibitors of Shiga toxin in Vero cells. Vero cells, Shiga toxin protein synthesis inhibition reporter. inhibition, % at 38.7 µM. actives 9.2% (n = 290,000); in the data active = inhibition mostly above about 28%, no sharp cut-off; inactive = mostly below about 43%; note: 0% is about no effect
Cycloheximide cs – counter-screen hit for Shiga toxin inhibitors, cycloheximide; actives 12% (n = 300,000); AID 2314; cell reporter, cycloheximide protein synthesis inhibition counterscreen; max response, %; in the data active = max response mostly above about 13%, no sharp cut-off; inactive = mostly below about 14%; note: read at 38.3 µM for the half of the compounds with a filed dose; 0% is about no effect
NS1 function inh – blocks influenza NS1 protein function; actives 0.4% (n = 270,000); Potency, µM (series often up to 46.1 µM), without a hit: at the top dose activity, positive = more growth; calls by dose curve; note: potency is the fitted concentration of half-maximal effect; actives are rising curves; nearly all actives have a fitted effect of over 50% in size
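S. cerevisiae expressing influenza A NS1, grown in glucose, washed, then diluted 1:100 into pH 6.0 -URA galactose medium with 23 nl compound. Growth recovery read as OD600; NS1-free strain serves as control.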
Numbers without * were called inactive. Unless noted, calls come from the whole dose curve; as a rule, active = well fitted inhibition curve with a large enough effect; inconclusive = small, poorly fitted or top-dose-only effect, or another doubt; inactive = no such curve, though single readings can be large or run the other way.

Screening COc1ccc(C(=O)N2CCCC2(C#N)c2ccccc2)cc1[N+](=O)[O-] (configuration not stated) returned Pf growth 96h inconclusive, Shiga inhibitor 18.4, Cycloheximide cs -0.8 and NS1 function inh 4.9%.
For O=C(O)c1cn[nH]c1-n1cnnn1 the results were Pf growth 48h 4.4%, Shiga inhibitor 12.7, Cycloheximide cs -3.1 and NS1 function inh -3.3%.
`CS(=O)(=O)c1ccc([C@@H](O)[C@@H](COC(=O)CN)NC(=O)C(Cl)Cl)cc1` gave Pf growth 48h inconclusive and Pf growth 96h 1.9µM*.
Screening Cc1nc2ccccn2c1C(=O)N/N=C/c1ccc([N+](=O)[O-])o1 returned Pf growth 48h inconclusive, Pf growth 96h 2.08µM*, Shiga inhibitor 44.1 and Cycloheximide cs 14.7.
Screening CCn1c(=N)n(CC(=O)c2ccco2)c2ccccc21 returned Pf growth 48h 1.8%, Shiga inhibitor 0.3, Cycloheximide cs 9.5 and NS1 function inh 1.3%.
`COc1ccccc1NC(=O)Cn1cnc2sc(C)c(S(=O)(=O)N3CCCCC3)c2c1=O` gave Pf growth 48h -22.1%, Pf growth 96h 0.522µM*, Shiga inhibitor -14.5, Cycloheximide cs -3.4 and NS1 function inh -4.7%.
Screening O=C(CSc1nnc(-c2cccs2)o1)Nc1cccc(S(=O)(=O)N2CCCCC2)c1 returned Pf growth 48h inconclusive, Pf growth 96h 14.7µM*, Shiga inhibitor -3.8, Cycloheximide cs -2.9 and NS1 function inh 2.2%.
For CC1CCCC(C)N1C(=O)CSc1nnc(-c2c[nH]c3ccccc23)o1 (configuration not stated) the results were Pf growth 48h inconclusive, Pf growth 96h 7.7%, Shiga inhibitor 29.7, Cycloheximide cs 19.3 and NS1 function inh 3.6%.
For CCn1cc(/C=N\NC(=O)c2csc3ccccc23)c(C)n1 the results were Pf growth 96h -6.5%, Shiga inhibitor 82.3, Cycloheximide cs 44.4* and NS1 function inh 0.0%.
O=S(=O)(c1ccc2nc(N3CCN(c4ccc(F)cc4)CC3)ccc2c1)N1CCCCC1 was read as Pf growth 48h 3.3%, Pf growth 96h 13.1µM*, Shiga inhibitor -2.5, Cycloheximide cs -1.1 and NS1 function inh 6.7%.
For COc1ccc(CC(C#N)(CO)c2nc3ccccc3[nH]2)cc1 (configuration not stated) the results were Pf growth 48h inconclusive, Pf growth 96h 2.33µM*, Shiga inhibitor 12.8, Cycloheximide cs 8.0 and NS1 function inh 0.1%.
Screening CN(C)c1ccc(S(=O)(=O)N2CCCCC2)cc1NC(=O)CCNC(=O)c1ccc(Cl)cc1 returned Pf growth 48h -11.2% and Pf growth 96h inconclusive.
CC(CC(=O)N1CCN(c2ccccc2)CC1)S(=O)(=O)c1ccc2c(c1)NC(=O)CO2 (configuration not stated) was read as Pf growth 48h -4.6%, Pf growth 96h 5.86µM*, Shiga inhibitor -6.1, Cycloheximide cs 1.6 and NS1 function inh 1.8%.
Screening O=S(=O)(c1ccc(F)cc1)N1CCN(Cc2ccccn2)CC1 returned Pf growth 48h -0.3%, Pf growth 96h inconclusive, Shiga inhibitor 11.8, Cycloheximide cs -3.4 and NS1 function inh 1.7%.
CN1C(=O)/C(=C/c2ccc(OCc3ccccc3F)cc2)NC1=S was read as Pf growth 48h 3.4%, Pf growth 96h -12.7%, Shiga inhibitor 3.6, Cycloheximide cs 5.4 and NS1 function inh 2.7%.
For Clc1ccc(-c2cn3ccccc3n2)cc1 the results were Pf growth 48h 462.8%, Pf growth 96h -70.0%, Shiga inhibitor 40.5*, Cycloheximide cs 37.2* and NS1 function inh -40.8%.
O=C(Nc1cccc2ccccc12)c1ccc(OC(=S)N2CCOCC2)cc1 was read as Pf growth 48h 146.3%, Pf growth 96h 56.0%, Shiga inhibitor 103.3*, Cycloheximide cs 54.9* and NS1 function inh -5.4%.
`Cc1ccnc(NC(=O)CN2C(=O)NC(C)(c3ccc4ccccc4c3)C2=O)c1` (configuration not stated) gave Pf growth 48h inconclusive and Pf growth 96h -2.5%.
`CCc1ccc2c(c1)[C@H]1OCC[C@H]1[C@@H](c1cccs1)N2` gave Pf growth 48h 11.1%, Pf growth 96h 28.5%, Shiga inhibitor 42.2*, Cycloheximide cs 26.4* and NS1 function inh -30.9%.
For CC(C)Cn1c(SC(C)C(=O)Nc2ccc3c(c2)OCCO3)nc2ccccc2c1=O (configuration not stated) the results were Pf growth 48h inconclusive, Shiga inhibitor 3.6, Cycloheximide cs 0.6 and NS1 function inh 7.5%.
For CCOC(=O)C1=C(C)NC(C)=C(C(=O)OCC)C1c1cn(-c2ccccc2)nc1-c1ccco1 the results were Pf growth 48h 4.65µM*, Shiga inhibitor -12.4, Cycloheximide cs -1.4 and NS1 function inh -0.7%.
Screening COc1ccccc1C1N=C(c2ccccc2C)NO1 (configuration not stated) returned Pf growth 48h 89.4%, Pf growth 96h 215.8%, Shiga inhibitor 122.5*, Cycloheximide cs 44.3* and NS1 function inh -1.0%.
`Cc1nn(-c2ccccc2)c(C)c1C(=O)OCC(N)=O` gave Pf growth 48h -1.2%, Pf growth 96h 7.6%, Shiga inhibitor -11.2 and Cycloheximide cs -1.2.
For O=C(COc1ccccc1)OCC(=O)N1CCCc2ccccc21 the results were Pf growth 48h 7.4% and Pf growth 96h 33.0%.
COc1ccc(C(=O)NC(=S)Nc2cccc(S(=O)(=O)N3CCOCC3)c2)cc1 was read as Pf growth 48h -0.1%, Pf growth 96h -2.4%, Shiga inhibitor 1.3, Cycloheximide cs -3.1 and NS1 function inh 13.0%.
For N/C(=C\C(=O)c1cc(Cl)ccc1O)C(Cl)(Cl)Cl the results were Pf growth 48h 2.94µM*, Pf growth 96h 10.4µM*, Shiga inhibitor 23.7, Cycloheximide cs 12.8* and NS1 function inh -61.4%.
For Cc1nn(C(C)C(=O)NCCCN2CCCCCC2)c(=O)c2cc3sccc3n12 (configuration not stated) the results were Pf growth 48h 8.2%, Pf growth 96h 0.2%, Shiga inhibitor -5.4, Cycloheximide cs -8.6 and NS1 function inh 15.7%.
Fc1ccc(C[n+]2c(-c3ccccc3)cc(-c3ccccc3)cc2-c2ccccc2)cc1 was read as Pf growth 48h 0.928µM* and Pf growth 96h 0.37µM*.
For NC(=O)C1CCN(C(=O)CCC(=O)c2ccc(F)cc2)CC1 the results were Pf growth 48h 5.9%, Pf growth 96h 21.4%, Shiga inhibitor -1.4, Cycloheximide cs 7.0 and NS1 function inh -2.1%.
Screening CCc1ccccc1N(CC(=O)NCc1ccco1)C(=O)CCC(=O)Nc1nccs1 returned Pf growth 48h inconclusive, Pf growth 96h inconclusive, Shiga inhibitor -5.1, Cycloheximide cs 8.6 and NS1 function inh 3.5%.
